TDP1 cell noCPT: qHTS for Inhibitors of human tyrosyl-DNA phosphodiesterase 1 (TDP1): qHTS in cells in absence of CPT; Potency, µM (highest dose often 46.2 µM), inactives show at the top dose activity change, negative = growth inhibition, usual class: inhibitors; AID 686978, 2013; actives 15% (n = 420,000); DT40 Tdp1-/- hTDP1 cells, no CPT, ATP luminescence, 48 h; further: potency means the concentration at half of the fitted maximal effect; nearly all actives have a fitted effect of over 55% in size
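Luminescent ATP content (CellTiter-Glo) served as the growth readout. Knockout chicken DT40 cells expressing human TDP1 were exposed to compounds without camptothecin for a minimum 48 hr at 37 °C.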
IL1B secr inh: blocks inflammasome-driven IL-1 beta release; actives 4.7% (n = 360,000); THP-1 LPS/ATP IL-1B secretion, AlphaLISA, 16 h; active compounds read low; AID 743279; activity change, % at 57.5 µM; in the data active means activity change below about -50%; inconclusive means mostly about -30% to -49%
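Secreted IL-1B measured by AlphaLISA bead assay after 16 h compound exposure of THP-1 cells; compounds (final up to 57.5 uM) added 1 h before LPS (250 ng/mL) and ATP (1.25 mM) stimulation; lower signal means less secretion.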
CtBP-E1A blk: inhibitors of CtBP/E1A interaction; actives 0.49% (n = 340,000); AlphaScreen GST-E1A/His-CtBP binding, 1536-well; active compounds read low; activity change, % (test concentration not listed); AID 651724; in the data active means activity change below about -65%; inconclusive means mostly about -30% to -63%
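AlphaScreen with 125 nM GST-E1A and 125 nM His-CtBP (5X stocks) in Tris pH 8.0, 300 mM NaCl, BSA, Tween 20, TCEP. Compounds preincubated 2 h at 37 deg C, then glutathione donor/nickel acceptor beads added for 1 h at 37 deg C in dark.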
TDP1 inh: blocks human tyrosyl-DNA phosphodiesterase 1; recombinant TDP1, AlphaScreen DNA substrate cleavage; Potency, µM (highest dose often 130 µM), for the others: top-dose activity change, negative = inhibition, usual class: inhibitors; actives 0.28% (n = 350,000); AID 485290; further: potency means the concentration at half of the fitted maximal effect; nearly all actives have a fitted effect of over 40% in size
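Steps: enzyme plus compound, 15 min RT; add biotin/phosphotyrosine-FITC oligonucleotide (15 nM final), react 5 min; add donor/acceptor beads (10 ug/ml final), 10 min; read AlphaScreen. Tdp1 at 1 nM final.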
Six1-Eya2 blk: inhibitors of human Six1/Eya2 interaction; Q15475+O00167; AlphaScreen GST-Six1/His-Eya2 binding, biochemical; active compounds read low; activity change, % (no concentration beside the values); actives 0.56% (n = 360,000); in the data active means activity change below about -65%; inconclusive means mostly about -30% to -63%
Target sequence (O00167 whole entry, looked up): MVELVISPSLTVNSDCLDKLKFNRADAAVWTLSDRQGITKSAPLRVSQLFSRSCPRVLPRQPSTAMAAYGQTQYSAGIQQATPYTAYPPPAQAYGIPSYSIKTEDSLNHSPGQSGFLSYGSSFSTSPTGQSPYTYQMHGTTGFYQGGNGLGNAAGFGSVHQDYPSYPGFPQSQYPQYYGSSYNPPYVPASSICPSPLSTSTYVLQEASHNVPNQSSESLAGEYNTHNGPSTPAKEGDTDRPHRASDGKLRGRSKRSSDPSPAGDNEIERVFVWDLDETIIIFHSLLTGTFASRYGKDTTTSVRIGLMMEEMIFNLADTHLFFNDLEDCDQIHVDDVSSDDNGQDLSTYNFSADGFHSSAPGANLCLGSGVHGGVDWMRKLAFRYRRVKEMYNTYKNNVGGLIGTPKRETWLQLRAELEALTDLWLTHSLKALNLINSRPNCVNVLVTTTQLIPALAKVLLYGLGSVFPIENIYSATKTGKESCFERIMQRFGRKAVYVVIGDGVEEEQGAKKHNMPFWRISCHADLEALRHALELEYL
Target sequence (Q15475 whole entry, looked up): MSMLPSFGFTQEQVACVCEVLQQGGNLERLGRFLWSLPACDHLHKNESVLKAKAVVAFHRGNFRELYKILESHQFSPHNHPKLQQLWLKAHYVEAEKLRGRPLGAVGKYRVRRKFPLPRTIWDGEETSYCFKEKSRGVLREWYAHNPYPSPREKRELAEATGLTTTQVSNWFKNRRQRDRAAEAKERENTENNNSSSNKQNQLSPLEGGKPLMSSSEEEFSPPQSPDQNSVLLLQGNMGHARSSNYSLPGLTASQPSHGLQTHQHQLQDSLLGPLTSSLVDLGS
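Homogeneous AlphaScreen proximity assay pairing GST-Six1 with His-tagged Eya2 (added as 5X mix: 250 nM and 500 nM) in 50 mM Tris pH 8.0, 300 mM NaCl, 1 mM TCEP. Glutathione donor and nickel acceptor beads; 1 h, 37 °C, dark.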
TDP1 cell CPT: DT40-hTDP1 cell growth loss with CPT. Potency, µM (titrated, usually from 46.2 µM), for the others: at the top dose activity change, negative = growth inhibition, actives largely listed as inhibitors. chicken DT40 Tdp1-/-;hTDP1 cells + 20 nM CPT, ATP luminescence, 48 h. actives 12% (n = 420,000); further: potency means the concentration at half of the fitted maximal effect; nearly all actives have a fitted effect of over 55% in size
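Cell growth measured by CellTiter-Glo luminescence after a minimum 48 h, 37 C compound exposure with 20 nM CPT in Tdp1-knockout DT40 cells stably expressing hTDP1, seeded 400/well; qHTS titration format.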
Numbers without * were called inactive; ? = inconclusive; . = not tested or not shown; [ ] = dose if it differs, or a comment. Shown are actives, neighbours in structure and some others; about 18% of the full set was active somewhere. Unless noted, the call rests on the fitted dose curve; in most records, active means well fitted curve in the direction sought with a large enough effect; inconclusive means small, poorly fitted or top-dose-only effect, or another doubt; inactive means no such curve, though single readings can be large; an effect the other way counts as inactive or inconclusive. On the % scale 0 is the no-effect control and ±100 the full control effect.

SMILES	TDP1 cell noCPT	IL1B secr inh	CtBP-E1A blk	TDP1 inh	Six1-Eya2 blk	TDP1 cell CPT
COc1ccc(CNCc2cn(-c3cccc(F)c3)nc2-c2ccc(C)o2)cc1	16µM*	-87*	-19	5%	-16	?
COc1ccccc1N1CCN(CCN(C(=O)C2CCCCC2)c2ccccn2)CC1	23µM*	8	0	12%[56.1 µM]	-7	?
COc1ccc(N(C(=O)Cn2nnc(-c3ccc(Cl)cc3)n2)C(C(=O)NCC2CCCO2)c2ccc(C)cc2)cc1 (stereo not given)	-73%	-1	7	-3%	-3	-78%
COc1cc(CCC(=O)Nc2c(C(=O)N3CCN(c4ccccc4)CC3)oc3ccccc23)on1	16µM*	-61*	-16	4%	-9	?
O=C(NCCN1CCC(n2c(=O)[nH]c3ccccc32)CC1)c1ccc(Cl)cc1	9.2µM*	-11	8	.	1	3.7µM*
Cc1ccccc1N1CCN(S(=O)(=O)c2cccs2)CC1	-1%	-54*	13	-8%	7	-11%
Cc1ccc(-c2csc(CC(N)=O)n2)cc1	5%	-14	1	0%	5	-2%
O=C(CN(c1cccc(C(F)(F)F)c1)S(=O)(=O)c1ccc(Cl)c([N+](=O)[O-])c1)NCc1ccccc1	?	-11	-2	6%	-9	-23%
Cc1cccc(/C=N/Nc2ccc3ccccc3n2)c1	29µM*	-75*	.	2%	3	-78%
CCOc1ccc(CCNC(=O)c2nnc(Cc3ccc(Cl)cc3Cl)o2)cc1OCC	-8%	.	.	2%	.	-13%
CCc1ccccc1NC(=S)N1CCN(c2ccccc2F)CC1	?	6	-1	.	-20	-20%
CC(C)NC(=O)COc1ccc(S(=O)(=O)N2CCOCC2)cc1	-12%	-3	-3	2%	5	-7%
COc1ccc(CCn2c(SCCN3CCCCC3)nc3ccccc3c2=O)cc1OC	16µM*	-28	.	4%	-3	?
O=C(CCc1ccccc1)Nc1nnc(-c2ccc3c(c2)CCCC3)o1	?	-17	2	0%	1	18µM*
CN(C)c1nc(-c2ccccc2)ncc1S(=O)(=O)c1ccccc1	?	-6	11	0%	7	0%
Cc1ccc(OCC(=O)N2CCN(c3nnc(-c4ccc(C)cc4)c4ccccc34)CC2)cc1	23µM*	-87*	-17	7%	-17	16µM*
COc1cccc(CC(=O)OCC(=O)NC(C)c2ccc(F)cc2)c1 (stereo not given)	-8%	5	.	0%	0	-29%
C/C(=N\NC(=O)c1cc(-c2ccc(C)s2)nc2ccccc12)c1cccnc1	?	-53*	1	3%	1	12µM*
CC(=O)N1CCOc2ccc(S(=O)(=O)NCc3ccc(F)cc3)cc21	19%	40	4	45µM*	-2	-4%
Cn1c(=O)n(C)c2cc(S(=O)(=O)Nc3cc(Cl)ccc3O)ccc21	-30%	0	-6	0%	-12	-1%
COc1ccc(-c2cc(=O)oc(-c3cccc(C)c3)n2)cc1	18µM*	0	.	4%	8	?
Cc1ccc([C@H]2C[C@@H](O)[C@H](n3cc(COC(=O)c4ccccc4)nn3)CN2Cc2cccs2)cc1	?	21	-19	.	1	?
Cc1cc(SCC(=O)N2CCC(c3noc4ccc(F)cc34)CC2)nc2ccccc12	?	?	3	1%	0	23µM*
COc1cc(/C=C(\C#N)c2nc3ccccc3[nH]2)cc(Br)c1OCc1ccccc1	21µM*	-18	3	5%	12	18µM*
COc1ccc(CNC(=O)CCCn2c(=O)c3cccn3c3ccc(F)cc32)cc1OC	18µM*	.	.	.	.	18µM*
SMILES	TDP1 cell noCPT	IL1B secr inh	CtBP-E1A blk	TDP1 inh	Six1-Eya2 blk	TDP1 cell CPT
CN1/C(=C\C(=O)Nc2ccc(Cl)cc2)C(C)(C)c2ccccc21	?	-58*	1	4%	-5	?
CCc1cccc(-n2c(C)nc3c(cnn3-c3ccc(C)c(C)c3)c2=O)c1	23µM*	.	.	0%	.	-74%
CSc1ccc(/C=C(\C(=O)O)c2ccc(S(=O)(=O)N3CCCC3)s2)cc1	11%	9	-4	28µM*	-3	4%
COc1ccc(CCn2c(=O)c3cccnc3n(CC(=O)Nc3ccc(C)cc3C)c2=O)cc1OC	?	.	.	0%	.	?
COC(=O)[C@]1(Sc2ccc(OC)cc2)CC(=O)N[C@@H]1c1ccccc1	18µM*	39	-5	.	-7	?
Cc1ccc(C(=O)NC(=S)Nc2ccc(S(=O)(=O)N3CCN(C)CC3)cc2)cc1	21µM*	-6	-21	4%	-19	16µM*
O=C(NCc1ccccc1)[C@]1(C(F)(F)F)C[C@H](CCCO)CCCO1	.	.	.	6%	.	.
COc1ccc2[nH]c3c(c(=O)c2c1)CCCC3	-27%	10	0	.	-7	?
Cn1cc(/C=C/c2ccc3ccccc3n2)c2ccccc21	10µM*	.	.	.	.	11µM*
CC(C)[C@H](CN1CCC[C@H]1CN1C(N)=NC[C@@H]1Cc1ccccc1)N1C[C@@H](Cc2ccccc2)N(CCc2ccc(Cl)c(Cl)c2)C1=N	?	?	-11	0%	12	9.2µM*
CC(=O)c1ccc2c(c1)CC1(C2)Cc2cc3c(cc2C1)C(=O)CC3 (stereo not given)	3.3µM*	14	1	.	-5	5.2µM*
Cc1ccccc1OCC(=O)N1N=C(C(F)(F)F)CC1(O)C(C)(C)C (stereo not given)	16µM*	-11	-6	5%	-10	?
CCn1ccc2c(OCC(=O)Nc3ccccc3C(F)(F)F)cccc2c1=O	21µM*	.	.	0%	.	15µM*
C=C1C[C@@H]2C[C@@H]2CN(S(=O)(=O)c2ccc(C)cc2)[C@@H]1COCc1ccccc1	8.2µM*	3	5	.	13	8.2µM*
CC(=O)Oc1cc(C)cc2oc(=O)cc(-c3ccccc3)c12	?	20	.	.	3	-7%

Screens: PubChem BioAssay, National Center for Advancing Translational Sciences (NCATS)
